Where a name gives a salt, the structure may show the parent alone.

In one test the test system is LOC_OS02G54510-cb004. Put plainly: thermal shift delta Tm vs DMSO control; higher = stronger stabilization (binding). The conditions noted are these: 12.5 µM; protein concentration 2 µM. A digest of the protocol:
(§1)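 Rice kinase domain constructs were expressed in E. coli, purified, and tested by differential scanning fluorimetry with compound added in DMSO. Each well of a 96-well plate held 19.5 μl of 2 μM kinase in 100 mM potassium phosphate pH 7.5, 150 mM NaCl, 10% glycerol and 5 × SYPRO Orange, and fluorescence was read from 25°C to 95°C at 0.05°C/s. The melting temperature shift is the mean of triplicates, taken against protein with DMSO alone after Boltzmann fitting.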
For the molecule `C[C@@H]1COC(Nc2ccc3ncnc(Nc4ccc(OCc5nccs5)c(Cl)c4)c3c2)=N1` [Varlitinib], the “thermal shift delta Tm” value came to 0.27 °C.
As for `COc1cc(Nc2ncc(F)c(Nc3ccc4c(n3)NC(=O)C(C)(C)O4)n2)cc(OC)c1OC`, the “thermal shift delta Tm” value stood at 4.62 °C.
For `CC(C)n1nc(-c2ccc3oc(N)nc3c2)c2c(N)ncnc21`, the “thermal shift delta Tm” value is 0.93 °C.
In the case of `Cc1cc(NC(=O)c2cccc(NC(=O)/C=C/CN(C)C)c2)ccc1Nc1nccc(-c2cccnc2)n1`, the “thermal shift delta Tm” value stood at 0.3 °C.
Regarding `Nc1nccc(Oc2ccc(NC(=O)c3c[nH]cc(-c4ccc(F)cc4)c3=O)cc2F)c1Cl`, the “thermal shift delta Tm” value amounted to 0.77 °C.
For the molecule `COc1ccc(/C=C/C(=O)C2(C(=O)/C=C/c3ccc(OC)c(OC)c3)CCCCC2)cc1OC`, the “thermal shift delta Tm” value amounted to 0.31 °C.
For the molecule `CC(C)CC(=O)Nc1n[nH]c2c1CN(C(=O)C1CCN(C)CC1)C2(C)C`, the “thermal shift delta Tm” value was 0.36 °C.

In a further test the test system is LOC_OS03G04050-cb001. Described as above. Particulars: 12.5 µM; protein concentration 2 µM. The essentials:
as §1
Consider `CCn1c(=O)c(-c2ccc(-c3cncs3)cc2Cl)cc2cnc(Nc3ccc(N4CCN(C)CC4)cc3)nc21`, for which the “thermal shift delta Tm” value was found to be 0.71 °C.
As for `CNC(=O)c1cccc(-c2ccc3c(N4CCOC[C@@H]4C)nc(N4CCOC[C@@H]4C)nc3n2)c1` [Vistusertib (AZD2014)], the “thermal shift delta Tm” value was 0.18 °C.
As to `CC(C)S(=O)(=O)c1ccc2nccc(Nc3ccc4scnc4c3)c2c1`, the “thermal shift delta Tm” value was 0.51 °C.
As for `Cn1cc(-c2ccc3ncc(Cc4ccc5ncccc5c4)n3n2)cn1`, the “thermal shift delta Tm” value came out at 0.32 °C.
For `N#Cc1ccc2ncnc(NCCc3ccccc3)c2c1` [Senexin A], the “thermal shift delta Tm” value is 0.34 °C.
With `O=C1NC(=O)/C(=C/c2ccc3nccc(-c4ccncc4)c3c2)S1`, the “thermal shift delta Tm” value was 0.38 °C.
The same measure, in the same setting: the figure for `Cn1cnc2c(F)c(Nc3ccc(Br)cc3F)c(C(=O)NOCCO)cc21` is 0.71 °C.
On to `Cc1cc(Nc2ncc(Cl)c(Nc3ccccc3S(=O)(=O)C(C)C)n2)c(OC(C)C)cc1C1CCNCC1` [Ceritinib (LDK378)], for which the “thermal shift delta Tm” value amounted to 0.7 °C.
With `Cc1nc2ccc(-n3ncc(C(=O)c4cc5ccccc5[nH]4)c3N)cc2[nH]1`, the “thermal shift delta Tm” value stood at 0.05 °C.
Turning to `C=C[C@@](C)(/C=C/c1ccc(O)cc1)CCC=C(C)C` [Bakuchiol], the “thermal shift delta Tm” value is 0.71 °C.
Still for that read-out and setting: next, `C=CC(=O)Nc1cccc(Nc2nc(Nc3ccc(N4CCN(C(C)=O)CC4)cc3OC)ncc2C(F)(F)F)c1` [Rociletinib (CO-1686, AVL-301)]: 0.43 °C; `CCCS(=O)(=O)Nc1ccc(F)c(C(=O)c2c[nH]c3ncc(-c4ccc(Cl)cc4)cc23)c1F` [Vemurafenib (PLX4032, RG7204)]: 0.64 °C.
For the molecule `COc1cc(OC)c(C=C2C(=O)Nc3ccccc32)c(OC)c1`, the “thermal shift delta Tm” value was -0.08 °C.
In the case of `CCN(CC)CCCC(C)Nc1nc(C)cc(Nc2ccc3nc(C)cc(N)c3c2)n1` (stereo not given), the “thermal shift delta Tm” value was determined as 0.55 °C.
In the case of `CN1CC(O)C2=C/C(=N/NC(N)=O)C(=O)C=C21` (stereo not given) [Carbazochrome], the “thermal shift delta Tm” value amounted to 0.65 °C.
`Cc1cc(Nc2cc(N3CCN(C)CC3)nc(/C=C/c3ccccc3)n2)n[nH]1`: the “thermal shift delta Tm” value was determined as 0.21 °C.
Turning to `Cc1ccc(NC(=O)Nc2cc(C(F)(F)F)ccc2F)cc1Nc1ccc2c(c1)NC(=O)/C2=C\c1ccc[nH]1`, the “thermal shift delta Tm” value stood at 1.3 °C.
Still for that read-out and setting: the figure for `CO[C@H]1C[C@@H]2CC[C@@H](C)[C@@](O)(O2)C(=O)C(=O)N2CCCC[C@H]2C(=O)O[C@H]([C@H](C)C[C@@H]2CC[C@@H](O)[C@H](OC)C2)CC(=O)[C@H](C)/C=C(\C)[C@@H](O)[C@@H](OC)C(=O)[C@H](C)C[C@H](C)/C=C/C=C/C=C/1C` [Rapamycin (Sirolimus)] is 0.5 °C; for `C[S+]([O-])c1ccc(-c2nc(-c3ccc(F)cc3)c(-c3ccncc3)[nH]2)cc1` (stereo not given) it is 1.08 °C.
Turning to `CO[C@H]1CC[C@H](N2C(=O)CNc3ncc(-c4ccc(C(C)(C)O)nc4)nc32)CC1`, the “thermal shift delta Tm” value was 0.09 °C.
For `O=C(Nc1ccccc1C(=O)NC1CCCCNC1=O)c1cc2ccccc2s1` (stereo not given), the “thermal shift delta Tm” value was found to be 0.19 °C.
`CCN1CCN(Cc2ccc(-c3cc4c(N[C@H](C)c5ccccc5)ncnc4[nH]3)cc2)CC1`: the “thermal shift delta Tm” value was -0.21 °C.
As for `Cc1cnc(NC(=O)Nc2cc(Br)c(C)cc2OC[C@@H]2CNCCO2)cn1`, the “thermal shift delta Tm” value was found to be 0.38 °C.
Same read-out and setting: next, `Cc1ccc(NC(=O)c2ccc(CN3CCN(C)CC3)cc2)cc1Nc1nccc(-c2cccnc2)n1` [Imatinib Mesylate (STI571)]: 0.17 °C; `NC(=O)c1ccc(N(C(N)=O)c2c(F)cccc2F)nc1-c1ccc(F)cc1F`: 0.39 °C.
As to `Cc1nc(-c2cn3c(n2)-c2ccc(-c4cnn(C(C)(C)C(N)=O)c4)cc2OCC3)n(C(C)C)n1` [Taselisib (GDC 0032)], the “thermal shift delta Tm” value came to 0.54 °C.
On to `COc1cc(N2CCC(N(C)C)CC2)ccc1Nc1ncc(Cl)c(Nc2ccccc2P(C)(C)=O)n1`, for which the “thermal shift delta Tm” value was found to be 0.53 °C.
Take `COc1cc2c(Nc3ccc(NC(=O)c4ccccc4)cc3)ncnc2cc1OCCCN1CCOCC1`: the “thermal shift delta Tm” value turned out to be 0.55 °C.
With `CNC(=O)c1cc(Oc2ccc(NC(=O)Nc3cc(C(C)(C)C)nn3-c3ccc4ncccc4c3)c(F)c2)ccn1` [Rebastinib (DCC-2036)], the “thermal shift delta Tm” value was 0.59 °C.
Consider `CC(C)(CO)n1cc(C(=O)c2cncc(NC(=O)Cc3ccc(Cl)cn3)c2)c2cnc(N)nc21`, for which the “thermal shift delta Tm” value is 0.46 °C.
For `CS(=O)(=O)N1CCN(Cc2cc3nc(-c4cccc5[nH]ncc45)nc(N4CCOCC4)c3s2)CC1` [Pictilisib (GDC-0941)], the “thermal shift delta Tm” value is 0.28 °C.
Same read-out and setting: the figure for `C[C@@H]1COC(Nc2ccc3ncnc(Nc4ccc(OCc5nccs5)c(Cl)c4)c3c2)=N1` [Varlitinib] is 0.48 °C.
Regarding `COc1cc(Nc2ncc(F)c(Nc3ccc4c(n3)NC(=O)C(C)(C)O4)n2)cc(OC)c1OC`, the “thermal shift delta Tm” value was determined as 0.45 °C.
Regarding `CC(C)n1nc(-c2ccc3oc(N)nc3c2)c2c(N)ncnc21`, the “thermal shift delta Tm” value amounted to 0.38 °C.
With `Cc1cc(NC(=O)c2cccc(NC(=O)/C=C/CN(C)C)c2)ccc1Nc1nccc(-c2cccnc2)n1`, the “thermal shift delta Tm” value came to 1.05 °C.
`Nc1nccc(Oc2ccc(NC(=O)c3c[nH]cc(-c4ccc(F)cc4)c3=O)cc2F)c1Cl`: the “thermal shift delta Tm” value was found to be 0.58 °C.
As to `COc1ccc(/C=C/C(=O)C2(C(=O)/C=C/c3ccc(OC)c(OC)c3)CCCCC2)cc1OC`, the “thermal shift delta Tm” value was found to be 0.85 °C.
On the same count and under the same terms, next, `CC(C)CC(=O)Nc1n[nH]c2c1CN(C(=O)C1CCN(C)CC1)C2(C)C`: 0.36 °C.

Source of the values: the supplement of paper PMC9694430.
